Results: PubChem BioAssay (NCATS)
Records with an inconclusive call do not appear. Unmarked numbers belong to inactive results. Calls of active or inactive are those of the source. Unless noted, calls follow the shape of the full dose curve.
% is scaled to controls: 0 for no effect and ±100 for the full control effect.

Tested on: not listed separately
Assay: qHTS for Inhibitors of the Functional Ribonucleoprotein Complex (vRNP) of Lymphocytic Choriomeningitis Arenaviruses (LCMV): Viability assay - alamar blue signal for LCMV Primary Screen (AID 1347085; calls by dose curve; tested in HEK293 reporter line; also: nearly all actives have a fitted effect of over 80% in size; also: potency is read from the fitted curve at half-maximal effect)
Conditions: alamar blue viability counter-screen, LCMV vRNP screen cells; series mostly up to 57.5 µM; activity change, negative = lower viability: at the top concentration
In the case of COCCCCC(=NOCCN)c1ccc(C(F)(F)F)cc1, the Potency is reported as 38.5 µM (active). In the case of C=C[C@H]1CN2CC[C@@H]1C[C@@H]2[C@@H](O)c1ccnc2ccc(OC)cc12, the “activity change, negative = lower viability” value is reported as -16.6%. With NC[C@@H]1O[C@H](C23CC4CC(CC(C4)C2)C3)Cc2c1ccc(O)c2O the “activity change, negative = lower viability” value was -22.5%. With CCN(CC)CCCCCCCCOC(=O)c1cc(OC)c(OC)c(OC)c1 the “activity change, negative = lower viability” value was -4.06%.

Target: Nucleoprotein (Lymphocytic choriomeningitis virus (strain Armstrong)) (UniProt P09992)
Sequence (P09992 whole entry, looked up): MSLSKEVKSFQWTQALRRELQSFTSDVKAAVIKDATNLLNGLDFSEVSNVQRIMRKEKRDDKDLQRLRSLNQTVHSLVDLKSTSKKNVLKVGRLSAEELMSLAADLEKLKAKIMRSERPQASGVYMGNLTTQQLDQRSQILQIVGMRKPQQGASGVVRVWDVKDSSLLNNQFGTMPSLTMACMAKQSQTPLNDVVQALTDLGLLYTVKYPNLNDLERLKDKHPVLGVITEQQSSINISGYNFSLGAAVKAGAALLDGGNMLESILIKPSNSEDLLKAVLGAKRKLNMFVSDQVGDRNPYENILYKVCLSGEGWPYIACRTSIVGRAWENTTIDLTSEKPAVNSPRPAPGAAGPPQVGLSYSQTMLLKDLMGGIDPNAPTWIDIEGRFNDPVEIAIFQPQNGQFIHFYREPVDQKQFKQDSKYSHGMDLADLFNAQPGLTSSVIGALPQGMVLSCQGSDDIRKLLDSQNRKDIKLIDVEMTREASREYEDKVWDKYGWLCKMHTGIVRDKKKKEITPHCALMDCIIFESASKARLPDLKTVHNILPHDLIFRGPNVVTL
Assay: qHTS for Inhibitors of the Functional Ribonucleoprotein Complex (vRNP) of Lymphocytic Choriomeningitis Arenaviruses (LCMV): LCMV Primary Screen - GLuc reporter signal (AID 1347086); also: nearly all actives have a fitted effect of over 70% in size; also: potency is read from the fitted curve at half-maximal effect
Conditions: LCMV minigenome vRNP cell assay, Gaussia luciferase reporter; series mostly up to 57.5 µM; activity change, negative = inhibition: at the top concentration
In the case of COc1cc(O)c2c(c1)C1OC1C[C@H](O)[C@H](O)C(=O)C=CC[C@H](C)OC2=O (stereo partly drawn), the Potency is reported as 34.3 µM (active). With Cc1cccc(-c2[nH]c(C(C)(C)C)nc2-c2ccc3c(c2)OCO3)n1 the Potency was 7.69 µM (active). For CCNC(=O)c1cc2c(-c3cc(OCCN4CCCC4)c(Cl)cc3Cl)nc(N)nc2s1, the Potency was 1.37 µM (active). With CC(C)(C)Cn1c(N)nc2ccc(-c3[nH]c(C(C)(C)C)nc3-c3ccc(F)cc3)nc21 the “activity change, negative = inhibition” value was 2.44%. For C[C@]12C=CC(=O)C=C1CC[C@@H]1[C@@H]2CC[C@]2(C)C(=O)CC[C@@H]12, the “activity change, negative = inhibition” value was -5.54%. In the case of CCCCCC[C@@H](O)C/C=C\CCCCCCCC(=O)O, the “activity change, negative = inhibition” value is reported as -46.8% [at 115 µM]. In the case of Nc1ncnc2c1ncn2[C@@H]1O[C@H](CO)C[C@@H]1O, the “activity change, negative = inhibition” value is reported as -15.2%. With CC(=O)O[C@@H]1/C=C/[C@](C)(O)C[C@@H](C)C/C=C/[C@H]2[C@H](O)C(C)=C(C)[C@H]3[C@H](Cc4ccccc4)NC(=O)[C@@]123 the “activity change, negative = inhibition” value was -19.9%. For COc1cc2c(cc1OC)CN(CCc1ccc(NC(=O)c3cc(OC)c(OC)cc3NC(=O)c3cnc4ccccc4c3)cc1)CC2, the “activity change, negative = inhibition” value was 7.8%. In the case of COc1c2ccoc2c(OC[C@@H](O)C(C)(C)OC)c2oc(=O)ccc12, the “activity change, negative = inhibition” value is reported as -21.6%. For Cc1ncc(C[n+]2csc(CCO)c2C)c(N)n1, the “activity change, negative = inhibition” value was -21.7% [at 115 µM]. In the case of CN(C)Cc1cccc(N=C(c2ccccc2)c2c(O)[nH]c3cc(C(=O)N(C)C)ccc23)c1, the “activity change, negative = inhibition” value is reported as -32.6%. For C[C@]1(c2nc3c(C(N)=O)cccc3[nH]2)CCCN1, the “activity change, negative = inhibition” value was -25.8%. With CC(C)(N)c1ccc(-c2nc3ccccc3nc2-c2ccccc2)cc1 the “activity change, negative = inhibition” value was -35%. With Cc1cc(OCCCS(C)(=O)=O)cc(C)c1-c1cccc(COc2ccc3c(c2)OC[C@H]3CC(=O)O)c1 the “activity change, negative = inhibition” value was -0.673%. With COc1ccc(-c2cc3c(C)nc(N)nc3n(C3CCC(OCCO)CC3)c2=O)cn1 (stereo not drawn) the Potency was 0.153 µM (active). For COc1ccc(CCC(=O)c2c(O)cc(O[C@@H]3O[C@H](CO)[C@@H](O)[C@H](O)[C@@H]3O[C@@H]3O[C@@H](C)[C@H](O)[C@@H](O)[C@@H]3O)cc2O)cc1O, the Potency was 6.11 µM (active). For C=CCNc1c(O)cc2c(O)c1C[C@@H](C)C[C@H](OC)[C@@H](O)[C@@H](C)C=C(C)[C@H](OC(N)=O)[C@@H](OC)C=CC=C(C)C(=O)N2, the Potency was 4.85 µM (active). With COc1cc2ncn(-c3cc(OCc4ccccc4S(C)(=O)=O)c(C#N)s3)c2cc1OC the “activity change, negative = inhibition” value was -37.3%. In the case of COc1ccc(-c2cc3nccn3c(Nc3ncccc3C(N)=O)n2)cc1OC, the “activity change, negative = inhibition” value is reported as -29.2%. With COc1cccc2c1cc([N+](=O)[O-])c1c(C(=O)O)cc3c(c12)OCO3 the “activity change, negative = inhibition” value was -5.44%. In the case of CCCCCCCCCCCCCCCC(N)=O, the activity change, negative = inhibition is reported as -29.4% [at 5.82 µM]. For C=C(C)[C@@]12OC3(c4ccccc4)O[C@@H]1[C@@H]1[C@@H]4O[C@]4(CO)[C@@H](O)[C@]4(O)C(=O)C(C)=C[C@H]4[C@@]1(O3)[C@H](C)[C@H]2OC(=O)/C=C/C=C/c1ccccc1, the “activity change, negative = inhibition” value was -23.6%. For C[C@@H](NCc1cc2ccccc2[nH]1)c1cccc2ccccc12, the “activity change, negative = inhibition” value was -11.4%. With CC(C)(C)NC(=O)[C@H]1CN(Cc2cccnc2)CCN1C[C@@H](O)C[C@@H](Cc1ccccc1)C(=O)N[C@H]1c2ccccc2C[C@H]1O the “activity change, negative = inhibition” value was -15.2%. In the case of Cc1ccc(NC(=O)Nc2cc(C(F)(F)F)ccc2F)cc1Nc1ccc2c(c1)NC(=O)C2=Cc1ccc[nH]1, the Potency is reported as 27.3 µM (active). For COc1cc(C(=O)O[C@@H]2CC(C)=CC[C@@]3(C)CC[C@](O)(C(C)C)[C@H]23)ccc1O, the “activity change, negative = inhibition” value was -38.6%. In the case of CC#CCn1c(N2CCC[C@@H](N)C2)nc2c1c(=O)n(Cc1nc(C)c3ccccc3n1)c(=O)n2C, the “activity change, negative = inhibition” value is reported as -28.1%. For CCCCC/C=C\C\C=C/C=C/C=C/[C@@H](O)[C@@H](O)CCCC(=O)O, the activity change, negative = inhibition was -32.8% [at 0.757 µM]. For NC(=O)c1cccc2cn(-c3ccc([C@@H]4CCCNC4)cc3)nc12, the “activity change, negative = inhibition” value was -26%. With NC(=O)c1c[nH]c2ccccc12 the “activity change, negative = inhibition” value was -33.8%. In the case of COc1cc(Cl)cn2c(-c3cccc(NC4CNC4)n3)cnc12, the “activity change, negative = inhibition” value is reported as -29.1%. With CC(=O)/C=C/C1C(C)=CCC(C)C1(C)C (stereo not drawn) the “activity change, negative = inhibition” value was -19.4% [at 115 µM]. In the case of CC(C)=CC[C@@H](O)C1=CC(=O)c2c(O)ccc(O)c2C1=O, the “activity change, negative = inhibition” value is reported as 1.91%. With O=C1c2ccccc2C(=O)N1Cc1ccccc1 the “activity change, negative = inhibition” value was 2.82%. In the case of C=C1C2[C@H](OC(C)=O)[C@@H]3CC(=O)[C@]4(C)OC[C@@]3(C)[C@@]4(O)[C@@H](OC(C)=O)[C@H](OC(C)=O)[C@@]2(COC(=O)c2ccccc2)[C@@H](OC(C)=O)C[C@@H]1O (stereo partly drawn), the “activity change, negative = inhibition” value is reported as -9.62%.

Tested on: not listed separately
Assay: Primary qHTS for Huh7 cytotoxicity: counterscreen for inhibitors of MERS-S pseudotyped particle cell entry (AID 1479147)
Conditions: cell viability read-out; series mostly up to 57.1 µM; activity change, negative = cytotoxicity: at the top concentration
For CCCCCC[C@@H](O)C/C=C\CCCCCCCC(=O)O, the outcome was “inactive”. In the case of Cc1ncc(C[n+]2csc(CCO)c2C)c(N)n1, the outcome is reported as “inactive”. For CC#CCn1c(N2CCC[C@@H](N)C2)nc2c1c(=O)n(Cc1nc(C)c3ccccc3n1)c(=O)n2C, the “activity change, negative = cytotoxicity” value was -12.2%.
